{"source": "PubChem BioAssay AID2058", "about": "(Sanford-Burnham Center for Chemical Genomics, 2009)", "note": "Hit rate of the full screen: of about 290,000 compounds, about 150 (0.052%) were called active.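 How the source made its calls: active means inhibition of at least 50% with at least 30 cells and total cytoplasm GFP at most 10,000,000; inconclusive means under 30 cells or total GFP of 10,000,000 plus; inactive means the rest.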 The sample as a whole holds a higher share of actives than the screen did. Entries with a potency or affinity are not part of this list."}
{"biological_target": "G-protein coupled receptor 35 (Homo sapiens) (UniProt Q9HC97)", "sequence (Q9HC97 whole entry, looked up)": "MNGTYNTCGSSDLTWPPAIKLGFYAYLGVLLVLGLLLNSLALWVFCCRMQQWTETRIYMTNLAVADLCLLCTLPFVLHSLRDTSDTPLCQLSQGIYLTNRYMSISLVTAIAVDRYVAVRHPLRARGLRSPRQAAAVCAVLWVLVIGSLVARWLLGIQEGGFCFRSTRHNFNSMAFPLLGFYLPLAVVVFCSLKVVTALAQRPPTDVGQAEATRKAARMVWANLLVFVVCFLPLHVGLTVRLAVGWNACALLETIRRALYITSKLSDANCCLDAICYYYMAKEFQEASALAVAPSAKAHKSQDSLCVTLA", "experiment": "inhibition of zaprinast-stimulated GPR35 beta-arrestin translocation – imaging, U2OS, beta-arrestin-GFP, zaprinast agonist, primary screen (AID 2058)", "details": "zaprinast antagonism, at 10 µM, active compounds read high"}
{"smiles": "N#Cc1c(C(F)(F)F)cc(=O)[nH]c1SCC(=O)O", "inhibition": "-12% (inactive)"}
{"smiles": "COC(=O)c1ccc(CSc2nc(C)nc3c2c(=O)n(C)c(=O)n3C)o1", "inhibition": "-16.8% (inactive)"}
{"smiles": "O=C(CSc1nnc(-c2ccc(F)cc2)o1)c1ccc2c(c1)OCCO2", "inhibition": "11.5% (inactive)"}
{"smiles": "Cc1cc(-c2nn(-c3ccccc3F)cc2CN2CCC(O)CC2)c(C)s1", "inhibition": "-0.9% (inactive)"}
{"smiles": "CCOc1ccccc1/C=N/NC(=O)c1c(C)nc2ccc(Br)cn12", "inhibition": "10.2% (inactive)"}
{"smiles": "COC(=O)C1=C(C)N=C2SCCC(=O)N2C1c1cc(Br)ccc1OC", "note": "(stereo not drawn)", "inhibition": "-10.8% (inactive)"}
{"smiles": "CC1=C(C(=O)Nc2ccc(Cl)cc2C(=O)N2CCC(C(N)=O)CC2)SCCO1", "inhibition": "16.5% (inactive)"}
{"smiles": "COC(=O)c1cccc(NC(=O)c2nn(C(C)C)c(=O)c3ccccc23)c1", "inhibition": "25.1% (inactive)"}
{"smiles": "O=c1[nH]c(CN2CCCC2)nc2sc3c(c12)CCC3", "inhibition": "0.2% (inactive)"}
{"smiles": "CC1CN(CCC(=O)Nc2ccc3c(c2)OCO3)CC(C)O1", "note": "(stereo not drawn)", "inhibition": "-12% (inactive)"}
{"smiles": "COc1cc(N2CCCC2)c(OC)cc1/C=C(/C#N)c1cccc(F)c1", "inhibition": "30.4% (inactive)"}
{"smiles": "Cn1c(=O)cc(OCC(=O)NCCc2ccc(Cl)cc2)c2ccccc21", "inhibition": "13.1% (inactive)"}
{"smiles": "N#C/C(=C/c1ccc(N2CCCCC2)o1)c1cccc(F)c1", "inhibition": "55.7% (active)"}
{"smiles": "O=C(/C=C/c1c[nH]c2ccccc12)c1ccccc1", "inhibition": "-6.3% (inactive)"}
{"smiles": "Oc1ccccc1C1=NN(c2ccccc2)C(c2ccc(F)cc2)C1", "note": "(stereo not drawn)", "inhibition": "1.5% (inactive)"}
{"smiles": "COc1ccc2c(c1)c(/C=C/c1cc[n+](C)cc1)cn2C", "inhibition": "48.7% (inactive)"}
{"smiles": "O=C(/C=C/c1ccccc1)NC(NC(=S)Nc1ccc(Cl)cc1)C(Cl)(Cl)Cl", "note": "(stereo not drawn)", "inhibition": "-0.3% (inactive)"}
{"smiles": "O=c1c(Cl)c(Cl)cnn1Cc1ccc(F)cc1", "inhibition": "49.1% (inactive)"}
{"smiles": "C=CCC(O)(CC=C)CNC(=O)C1CCC(=O)N(CCCc2ccccc2)C1", "note": "(stereo not drawn)", "inhibition": "1.6% (inactive)"}
{"smiles": "COc1cc(CN2CCCC(C)C2)ccc1OCc1ccccc1", "note": "(stereo not drawn)", "inhibition": "9.5% (inactive)"}
{"smiles": "CCC(Oc1ccc2ccccc2c1)C(=O)O", "note": "(stereo not drawn)", "inhibition": "6.8% (inactive)"}
{"smiles": "CC(NC(=O)NC1CCCCC1)c1ccccc1", "note": "(stereo not drawn)", "inhibition": "5.6% (inactive)"}
{"smiles": "COc1ccc(N2CCN(C3CC(=O)N(Cc4ccccc4)C3=O)CC2)cc1", "note": "(stereo not drawn)", "inhibition": "6.4% (inactive)"}
{"smiles": "O=S(=O)(Nc1ccc(O)c(NS(=O)(=O)c2ccccc2)c1)c1ccccc1", "inhibition": "-5.8% (inactive)"}
{"smiles": "Cc1cccc(Cc2cnc(N3C(=N)SC(C)C3=O)s2)c1", "note": "(stereo not drawn)", "inhibition": "-5.2% (inactive)"}
{"smiles": "O=C(Cc1cccc2ccccc12)Nc1cc(Cl)ccc1C(=O)O", "inhibition": "-3.5% (inactive)"}
{"smiles": "O=C(OCc1cc(Cl)ccc1OC(F)F)c1ccc([N+](=O)[O-])o1", "inhibition": "8.7% (inactive)"}
{"smiles": "Clc1ccc(Cn2ncc3c(N4CCCC4)ncnc32)cc1", "inhibition": "-11.9% (inactive)"}
{"smiles": "O=C(Nc1cccc(-c2cn3ccccc3n2)c1)c1cc2ccccc2oc1=O", "inhibition": "-3.4% (inactive)"}
{"smiles": "COc1ccc(Cc2nnc(SCC(=O)NC3CCCCC3)n2C)cc1", "inhibition": "9.8% (inactive)"}
{"smiles": "COc1cc(/C=N/O)cc(Cl)c1OC", "inhibition": "1.8% (inactive)"}
{"smiles": "Cc1[nH]c(=O)[nH]c(=O)c1S(=O)(=O)N1CCCC(C(=O)N2CCN(c3ccccc3Cl)CC2)C1", "note": "(stereo not drawn)", "inhibition": "3.5% (inactive)"}
{"smiles": "CNC(=O)/C=C1\\NC(C)(C)Cc2c1ccc1ccccc21", "inhibition": "7.2% (inactive)"}
{"smiles": "COC(=O)c1ccc(/C=C(\\C#N)C(=O)NC(C)c2ccccc2)cc1", "note": "(stereo not drawn)", "inhibition": "-3.1% (inactive)"}
{"smiles": "N#CC(C#N)=C1C=C2C=C(N3CCCCCC3)CCC2CC1", "note": "(stereo not drawn)", "inhibition": "46% (inactive)"}
{"smiles": "O=C(/C=C/c1ccncc1)c1cc(Cl)ccc1O", "inhibition": "96.6% (active)"}
{"smiles": "COc1ccc(OC)c2[nH]c(C(=O)N3CCC(C(=O)O)CC3)cc12", "inhibition": "-3.2% (inactive)"}
{"smiles": "CCN(CC)C(=O)c1ccc(-c2nnc(Nc3ccc(C(=O)NC)cc3)c3ccccc23)cc1", "inhibition": "5% (inactive)"}
{"smiles": "Cc1ccc(C(=O)N(CC(=O)NC2CCCC2)c2ccccc2C)s1", "inhibition": "4.4% (inactive)"}
{"smiles": "COc1ccc(C(=O)/C=C/c2ccc(N(C)C)cc2)c(OC)c1", "inhibition": "21.5% (inactive)"}
{"smiles": "C[N+]1=C(/C=C/Nc2ccccc2Cl)C(C)(C)c2ccccc21", "inhibition": "6.8% (inactive)"}
{"smiles": "CCOC(=O)c1ccccc1NC(=O)Cn1cnc2c(oc3ccccc32)c1=O", "inhibition": "8.3% (inactive)"}
{"smiles": "O=C(COc1ccc(S(=O)(=O)N2CCCC2)cc1Cl)N1CCN(c2ccccc2)CC1", "inhibition": "-0.4% (inactive)"}
{"smiles": "COc1ccc(C)cc1Nc1n[n+](-c2ccccc2)c(-c2ccc(SC)cc2)s1", "inhibition": "20.4% (inactive)"}
{"smiles": "Cc1cc(-c2nn(-c3ccccc3F)cc2CN(C)CC(O)CO)c(C)s1", "note": "(stereo not drawn)", "inhibition": "103% (active)"}
{"smiles": "O=C(NCC1CCCO1)c1cc2cc(Cl)ccc2[nH]1", "note": "(stereo not drawn)", "inhibition": "2.4% (inactive)"}
{"smiles": "Cc1nc(N2CCC(C)CC2)c2c(C)c(C(=O)Nc3ccc(C(F)(F)F)cc3)sc2n1", "inhibition": "25.3% (inactive)"}
{"smiles": "CC(=O)N1CC=C2C(C#N)=C(N)C(C#N)(C#N)C(C)C2C1", "note": "(stereo not drawn)", "inhibition": "13.2% (inactive)"}
{"smiles": "COc1ccc(CNc2cc(C)nc3ccc(OC)cc23)cc1", "inhibition": "7.8% (inactive)"}
{"smiles": "CCOC(=O)CCCSc1nc2sc3c(c2c(=O)[nH]1)CCC3", "inhibition": "1.8% (inactive)"}
{"smiles": "Cc1cc(C)c(S(=O)(=O)N2CCCOC2CNC(=O)C(=O)NCc2cccs2)c(C)c1", "note": "(stereo not drawn)", "inhibition": "-5.9% (inactive)"}
{"smiles": "O=C(O)c1ccc(COc2ccccc2[N+](=O)[O-])o1", "inhibition": "9.8% (inactive)"}
{"smiles": "Cc1ccc(C2(COC(=O)C(C)C)CO2)c(OC(=O)C(C)C)c1", "note": "(stereo not drawn)", "inhibition": "10.9% (inactive)"}
{"smiles": "N#CC1=C(N)C(C#N)(C#N)[C@H](c2ccncc2)[C@H]2CN(C(=O)OCc3ccccc3)CC=C12", "inhibition": "1% (inactive)"}
{"smiles": "CN1CC=C2C(C#N)=C(N)C(C#N)(C#N)[C@H](c3cccc(Cl)c3)C2C1", "note": "(stereo partly drawn)", "inhibition": "101% (active)"}
{"smiles": "Cc1cccc(N=Cc2[nH]c3ccc(Br)c(Cl)c3c2O)c1", "inhibition": "54% (active)"}
{"smiles": "Cn1c(=O)n(CC(=O)N2CCOCC2)c2ccccc21", "inhibition": "-9.9% (inactive)"}
{"smiles": "C=CCn1c(SCC(=O)N(C)C2CCS(=O)(=O)C2)nnc1-c1ccncc1", "note": "(stereo not drawn)", "inhibition": "11.4% (inactive)"}
